# Measured values: PubChem BioAssay AID725 (NMMLSC, 2007)
# In all, about 1,300 compounds went through this assay and fewer than 10 were called active. Not all results are given here. Unmarked numbers belong to inactive results. No rule for the calls is given here.
# Target: N-formyl peptide receptor 2 (Homo sapiens) (UniProt P25090)
# Assay: FPRL1 fluorescent ligand binding inhibitors, primary screen, selectivity assay for FPR ligand SAR project, cell-based, flow cytometry, HTS counterscreen (AID 725)
# Settings: FPRL1-expressing cells, active compounds read high, concentration not given here
# Sequence of N-formyl peptide receptor 2 (Homo sapiens) (P25090 whole entry, looked up): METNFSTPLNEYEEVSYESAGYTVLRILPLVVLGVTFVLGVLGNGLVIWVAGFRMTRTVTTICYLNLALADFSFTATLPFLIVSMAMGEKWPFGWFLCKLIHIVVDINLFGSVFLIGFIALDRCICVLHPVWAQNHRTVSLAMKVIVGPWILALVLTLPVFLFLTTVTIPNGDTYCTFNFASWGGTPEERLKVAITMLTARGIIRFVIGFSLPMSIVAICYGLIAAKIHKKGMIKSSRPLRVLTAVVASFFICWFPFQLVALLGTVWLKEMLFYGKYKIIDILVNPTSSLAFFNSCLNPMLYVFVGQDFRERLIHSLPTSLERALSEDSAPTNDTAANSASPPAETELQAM
row,Structure (SMILES),inhibition
1,COc1ccc(C2C(C(=O)c3ccc(C)o3)=C(O)C(=O)N2Cc2cccnc2)cc1OC (stereo not drawn),2.3%
2,O=C1C(=O)N(CCN2CCOCC2)C(c2ccco2)/C1=C(\O)c1ccc(F)cc1 (stereo not drawn),5.5%
3,CCOc1ccccc1C1C(C#N)=C(SC)NC(=O)C1C(=O)OC (stereo not drawn),7.1%
4,CCOC(=O)c1sc(N2C(=O)C(=O)/C(=C(/O)c3ccccc3)C2c2ccc(O)c(OC)c2)nc1C (stereo not drawn),0.2%
5,COC(=O)c1ccc(-c2ccco2)n1CC(=O)Nc1c(C)cc(C)cc1C,-13.6%
6,CC(C)OC(=O)c1c(NC(=O)C2CCCCC2)sc2c1CCCC2,-2.7%
7,COc1ccc(C2C(C(=O)c3ccco3)=C(O)C(=O)N2c2nnc(C)s2)cc1OC (stereo not drawn),1.1%
8,CCOC(=O)c1c(NC(=O)c2ccc(Cl)cc2)sc2c1CCC(C)C2 (stereo not drawn),-4.7%
9,COc1cccc(Cn2c(=S)[nH]c3c(oc4ccccc43)c2=O)c1,3%
10,COc1ccc(OC)c(C2SCCN2S(=O)(=O)c2ccc(C)cc2)c1 (stereo not drawn),6.1%
11,Cc1ccc(N2C(=O)CSC2c2ccccc2F)cc1C (stereo not drawn),-4.3%
12,COC(=O)c1c(NC(=O)c2ccc(F)cc2)sc2c1CCC2,-10.9%
13,CCOC(=O)c1cnn2c(=O)c3c(n(CC)c12)CCN(Cc1ccc(OC)cc1)C3,1.3%
14,CCOC(=O)c1c(NC(=O)c2cccc(Cl)c2)sc(C)c1C,6.4%
15,Cc1cc(=O)n2[nH]cc(C(=O)O)c2n1,-16.5%
16,Cc1ccc(C2/C(=C(\O)c3ccccc3)C(=O)C(=O)N2c2nnc(C)s2)cc1 (stereo not drawn),-1.8%
17,Cc1cc(C)n(Cc2c(C(=O)N3CCC(C)CC3)noc2C)n1,18.2%
18,CCN(CC)Cc1c(O)ccc2c(=O)c(-c3ccc(OC)c(OC)c3)c(C(F)(F)F)oc12,-8.6%
19,O=C(c1ccccc1F)N1c2ncnn2C2(CCCCC2)[C@@H]2CCCC[C@@H]21,2.4%
20,CCC(Sc1nc2ncccc2o1)C(=O)Nc1ccccc1OC (stereo not drawn),-16.4%
21,CCCOc1ccc(/C(O)=C2\C(=O)C(=O)N(CCN3CCOCC3)C2c2ccc(C(C)C)cc2)cc1C (stereo not drawn),-8.4%
22,CC(C)c1ccc(C2/C(=C(\O)c3ccc(F)cc3)C(=O)C(=O)N2CCN2CCOCC2)cc1 (stereo not drawn),5.6%

row,Structure (SMILES),inhibition
1,CCc1cc2c(=O)c(-c3nc4ccccc4s3)c(C)oc2c(CN2CCCCC2)c1O,-7.2%
2,Cc1cc(C)cc(N2C(=O)N(c3ccccc3Cl)C3CS(=O)(=O)CC32)c1 (stereo not drawn),2.6%
3,CCCOc1ccc(C2C(C(=O)c3cc4ccccc4o3)=C(O)C(=O)N2CCN(C)C)cc1 (stereo not drawn),-0.2%
4,COc1ccc(C2SCC(=O)N2c2ccccc2)cc1 (stereo not drawn),0%
5,COc1ccc(C2C(C(=O)c3cc4ccccc4o3)=C(O)C(=O)N2CCN(C)C)cc1OC (stereo not drawn),9.3%
6,CCc1nn(Cc2ccccc2F)c(=O)c2cc3cc(C)ccc3n12,-0.2%
7,Cc1ccc(C2/C(=C(\O)c3ccc(Cl)cc3)C(=O)C(=O)N2CCN2CCOCC2)cc1 (stereo not drawn),0.3%
8,COC(=O)c1c[nH]n2c(=O)c3c(nc12)C(=O)N(Cc1ccccc1)C3,-4.5%
9,CN(C)CCN1C(=O)C(O)=C(C(=O)c2cc3ccccc3o2)C1c1cccc(Oc2ccccc2)c1 (stereo not drawn),1.3%
10,CCOC(=O)N1CCC(c2cc(=O)n3[nH]cc(C(=O)Nc4ccc(OCC)cc4)c3n2)CC1,-5.2%
11,O=C1C(=O)N(c2cccnc2)C(c2cccc(F)c2)/C1=C(/O)c1ccccc1 (stereo not drawn),-1.7%
12,CCCCn1c(=O)c2oc3ccccc3c2n(Cc2cccc(C)c2)c1=O,-15.7%
13,Cc1onc(-c2c(Cl)cccc2Cl)c1C(=O)NC1CCCCC1,-7.3%
14,COc1ccc(OC)c(C2/C(=C(\O)c3ccccc3)C(=O)C(=O)N2CCC(=O)O)c1 (stereo not drawn),-4.7%
15,O=C(Nc1cccc(C(=O)N(Cc2ccccc2)Cc2ccccc2)c1)[C@@H]1[C@H]2C[C@H]3[C@@H]1C(=O)O[C@H]3C2,3.8%
16,O=C1C(=O)N(c2cccc(C(F)(F)F)c2)C(c2ccccc2[N+](=O)[O-])/C1=C(\O)c1ccccc1 (stereo not drawn),-1.4%
17,CCc1c(C)sc(NC(=O)C2C3C=CC(C3)C2C(=O)O)c1C(=O)OC(C)C (stereo not drawn),-6%
18,CCN1C(=O)C(=C2CCCC2)N(CC)C1=O,8%
19,Cc1ccc2c(c1)oc(=O)n2C(=O)COc1ccccc1,4.9%
20,CC(O)CN1C(=O)C(=O)/C(=C(\O)c2ccccc2)C1c1cccnc1 (stereo not drawn),1.7%
21,CC(C)c1ccc(CN(Cc2ccco2)C(=O)c2ccc(F)cc2)cc1,-3.3%
22,O=C(C1=C(O)C(=O)N(CCN2CCOCC2)C1c1cccs1)c1ccco1 (stereo not drawn),-2%

row,Structure (SMILES),inhibition
1,Cc1nnc(N2C(=O)C(O)=C(C(=O)c3ccco3)C2c2ccc(Cl)cc2)s1 (stereo not drawn),0.1%
2,CCOC(=O)c1c(NC(=O)c2csc3c2CCCC3)sc2c1CCCC2,-7%
3,O=C(c1ccccc1Br)N(Cc1ccc(F)cc1)Cc1ccco1,-2%
4,Cc1ccc(/C(O)=C2\C(=O)C(=O)N(CCN3CCOCC3)C2c2cccs2)cc1 (stereo not drawn),-5.9%
5,CCOC(=O)C1=C(C)N(c2ccc(C)c(C)c2)C(=O)/C1=C\c1ccccc1OC,-8.1%
6,O=C1c2cccc3cccc(c23)N1S(=O)(=O)c1ccccc1,-5%
7,CN(C)CCCN1C(=O)C(O)=C(C(=O)c2ccco2)C1c1ccccc1 (stereo not drawn),9.4%
8,O=C1C(=O)N(Cc2cccnc2)C(c2ccc(F)cc2)/C1=C(\O)c1ccccc1 (stereo not drawn),6.7%
9,COc1ccccc1C(=O)NC(C)c1nc2ccccc2n1Cc1ccccc1C (stereo not drawn),-0.5%
10,O=C1C(=O)N(c2ccccn2)C(c2cccnc2)/C1=C(/O)c1ccccc1 (stereo not drawn),4.3%
11,CC(C)c1ccc(C2/C(=C(\O)c3ccccc3)C(=O)C(=O)N2c2nc3ccccc3s2)cc1 (stereo not drawn),0%
12,COc1ccc(C2C(C(=O)c3cc4ccccc4o3)=C(O)C(=O)N2c2nccs2)cc1 (stereo not drawn),1%
13,COC(=O)c1c(NC(=O)c2ccc(Cl)c(Cl)c2)sc2c1CCCC2,-2.7%
14,COc1cccc(NC(=O)C2CCC(=O)N2S(=O)(=O)c2ccccc2)c1 (stereo not drawn),-2.9%
15,COc1cccc(C2C(C(=O)c3cc4ccccc4o3)=C(O)C(=O)N2CCN2CCOCC2)c1 (stereo not drawn),2.7%
16,COc1ccc(C2C(C(=O)c3cccs3)=C(O)C(=O)N2Cc2cccnc2)cc1OC (stereo not drawn),-3.8%
17,Cc1ccc(N2C(=O)CSC2c2ccc(C(C)(C)C)cc2)cc1C (stereo not drawn),-24.8%
18,COCCCN1C(=O)C(=O)/C(=C(/O)c2ccccc2)C1c1ccc(Br)cc1 (stereo not drawn),3.8%
19,Cc1cccc(N2C(=O)CSC2c2ccc(Br)cc2)c1 (stereo not drawn),-3.9%
20,COc1ccccc1C1CC(=O)NC2=C1C(=O)CC(c1ccccc1Cl)C2 (stereo not drawn),0.3%
21,CN1C(=O)C2(/C(=C(/O)c3ccccc3)C(=O)C(=O)N2CC2CCCO2)c2ccccc21 (stereo not drawn),-3.7%
22,CCOC(=O)c1c(NC(=O)c2ccccc2Cl)sc2c1CCC2,0%

row,Structure (SMILES),inhibition
1,COc1ccc(C2/C(=C(\O)c3ccccc3)C(=O)C(=O)N2CCN2CCOCC2)cc1 (stereo not drawn),0.4%
2,Cc1nnc(N2C(=O)C(O)=C(C(=O)c3cccs3)C2c2ccccc2)s1 (stereo not drawn),1.7%
3,Cc1cccc(C(=O)N2c3ncnn3C(c3ccccc3)CC2c2ccccc2)c1 (stereo not drawn),-15.7%
4,Cc1ccc(C(=O)O)cc1NC(=O)C1C2CCC(C2)C1C(=O)O (stereo not drawn),3.8%
5,COC(=O)c1c(NC(=O)c2cncc(Br)c2)sc2c1CCCC2,-1.3%
6,CC(C)c1ccc(C2/C(=C(\O)c3ccccc3)C(=O)C(=O)N2CCC(=O)O)cc1 (stereo not drawn),7.3%
7,CN(C)c1ccc(C2C(C(=O)c3ccco3)=C(O)C(=O)N2CC2CCCO2)cc1 (stereo not drawn),-0.8%
8,CC1CCN(Cn2nc(-c3ccco3)n(-c3ccccc3)c2=S)CC1,6.9%
9,O=C(CSc1nnc(-c2ccco2)o1)c1cccc2ccccc12,-5.2%
10,Cc1ccc(N2C(=O)C(=O)/C(=C(\O)c3ccc(Cl)cc3)C2c2ccc(O)cc2)cc1Br (stereo not drawn),-2.4%
11,O=C1C(=O)N(c2nncs2)C(c2cccs2)/C1=C(/O)c1ccc(F)cc1 (stereo not drawn),-5.3%
12,COc1ccc(CN2CCc3c(c(=O)n4ncc(C(=O)O)c4n3C)C2)cc1,-3.9%
13,CCN1C(=O)C(O)(CC(=O)c2ccc3c(c2)OCO3)c2ccccc21 (stereo not drawn),-4.3%
14,CCc1cccc(C)c1NC(=S)N(Cc1ccco1)C(C)c1cccs1 (stereo not drawn),-5.9%
15,C=CCN1C(=O)C2(/C(=C(/O)c3ccc(C)cc3)C(=O)C(=O)N2CC2CCCO2)c2ccccc21 (stereo not drawn),0.9%
16,CCCCCCN1C(=O)C(=O)/C(=C(\O)c2ccccc2)C1c1ccc(C(C)C)cc1 (stereo not drawn),-2.5%
17,CCCCn1c(=O)c2c(nc3n2CCN3Cc2ccco2)n(C)c1=O,-0.5%
18,COC(=O)c1c(NC(=O)c2ccc(F)cc2)sc(C)c1C,-4.9%
19,O=C(C(Cc1ccccc1)N1Cc2ccccc2C1=O)N1CCOCC1 (stereo not drawn),-13.3%
20,Cc1ccc(C)c(Cn2c(=O)cc(C)c3c(C)nn(-c4ccccc4)c32)c1,-16.2%
21,C=CCN1C(=O)C2C(c3ccccc3)C=CC(c3ccccc3)C2C1=O (stereo not drawn),-6.2%
22,Cc1cc(C)nc(/N=C(/NC(=O)c2ccccc2)Nc2cccc(Cl)c2)n1,-4.7%
